# Data as given in PubChem BioAssay (NCATS).
# Inconclusive results are not listed. Where a call stands in place of a potency, no number is given. Active and inactive are the calls of the source. Unless noted, calls come from the whole dose curve; as a rule, active = well fitted curve in the direction sought with a large enough effect; inconclusive = small, poorly fitted or top-dose-only effect, or another doubt; inactive = no such curve, though single readings can be large; an effect the other way counts as inactive or inconclusive.
# Tests used:
# [1] = test system: Zika virus NS2B-NS3 protease; assay: Primary screen GU AMC qHTS for Zika virus inhibitors (AID 1347154); note: nearly all actives have a fitted effect of over 70% in size
# How it was run: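 Unlinked Zika NS2B hydrophilic domain–NS3 protease complex at 25 nM in 10 mM Tris-HCl pH 8.0, 0.01% Tween 20, with an AMC peptide substrate. Fluorescence change (340/450 nm) over 15 min at room temperature, normalized to controls, fitted to 4-parameter Hill.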
# [2] = qHTS to identify inhibitors of the type 1 interferon - major histocompatibility complex class I in skeletal muscle: primary screen against the NCATS Mechanism Interrogation Plate v5.0 (MIPE) Libary (AID 1347411); note: nearly all actives have a fitted effect of over 65% in size
# How it was run: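 Immortalized human myoblasts (C25cl48) with HiBit knocked into endogenous HLA-B*08:01 were stimulated with 4 ng/ml IFN-beta and given compounds in 11-point 1:3 titration from 46 uM. After 24 h at 37 C, lytic HiBiT luminescence was read.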
# [3] = Primary qHTS for small molecule stabilizers of the endoplasmic reticulum resident proteome: Secreted ER Calcium Modulated Protein (SERCaMP) assay (AID 1508630)
# How it was run: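 GLuc-SERCaMP-expressing SH-SY5Y cells, pretreated 16 h with compound, are challenged with thapsigargin to empty ER calcium stores; after 4 h, coelenterazine is added directly to the medium and luminescence is imaged.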
# [4] = biological target: Cytochrome P450 2D6 (Homo sapiens) (UniProt P10635); assay: Cytochrome P450 family 2 subfamily D member 6 (CYP2D6) small molecule antagonists: luciferase biochemical (cell-free) qHTS assay (AID 1645840; active = well fitted curve in the direction sought with a large enough effect in the repeat runs; an effect the other way counts as inactive or inconclusive; note: potency is the fitted concentration of half-maximal effect; nearly all actives have a fitted effect of over 55% in size)
# Cytochrome P450 2D6 (Homo sapiens), sequence (P10635 whole entry, looked up): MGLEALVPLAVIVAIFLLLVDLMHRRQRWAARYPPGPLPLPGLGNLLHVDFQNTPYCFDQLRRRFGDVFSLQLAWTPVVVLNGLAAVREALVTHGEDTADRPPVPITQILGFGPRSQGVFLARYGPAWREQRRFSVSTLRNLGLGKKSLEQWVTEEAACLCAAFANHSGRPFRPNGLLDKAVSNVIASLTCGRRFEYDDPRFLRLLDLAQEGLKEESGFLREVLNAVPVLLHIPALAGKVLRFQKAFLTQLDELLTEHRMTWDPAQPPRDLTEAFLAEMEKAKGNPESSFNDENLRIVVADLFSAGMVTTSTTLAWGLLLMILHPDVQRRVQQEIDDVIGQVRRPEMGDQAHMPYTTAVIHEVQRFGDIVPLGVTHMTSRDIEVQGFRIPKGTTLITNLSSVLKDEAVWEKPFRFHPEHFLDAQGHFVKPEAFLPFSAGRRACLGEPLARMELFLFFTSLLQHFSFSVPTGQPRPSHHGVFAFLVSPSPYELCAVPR
# How it was run: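 P450-Glo luminescent screen: recombinant CYP2D6 enzyme–proluciferin substrate mix preincubated with compound 10 min at room temperature, then NADPH regeneration added for 1 h at room temperature. Detection reagent added for 20 min; luciferin light read as relative luminescence units.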
# [5] = biological target: Cytochrome P450 2C9 (Homo sapiens) (UniProt P11712); assay: Cytochrome P450 family 2 subfamily C member 9 (CYP2C9) small molecule antagonists: luciferase biochemical (cell-free) qHTS assay (AID 1645842; active = well fitted curve in the direction sought with a large enough effect in the repeat runs; an effect the other way counts as inactive or inconclusive; note: potency is the fitted concentration of half-maximal effect; nearly all actives have a fitted effect of over 55% in size)
# Cytochrome P450 2C9 (Homo sapiens), sequence (P11712 whole entry, looked up): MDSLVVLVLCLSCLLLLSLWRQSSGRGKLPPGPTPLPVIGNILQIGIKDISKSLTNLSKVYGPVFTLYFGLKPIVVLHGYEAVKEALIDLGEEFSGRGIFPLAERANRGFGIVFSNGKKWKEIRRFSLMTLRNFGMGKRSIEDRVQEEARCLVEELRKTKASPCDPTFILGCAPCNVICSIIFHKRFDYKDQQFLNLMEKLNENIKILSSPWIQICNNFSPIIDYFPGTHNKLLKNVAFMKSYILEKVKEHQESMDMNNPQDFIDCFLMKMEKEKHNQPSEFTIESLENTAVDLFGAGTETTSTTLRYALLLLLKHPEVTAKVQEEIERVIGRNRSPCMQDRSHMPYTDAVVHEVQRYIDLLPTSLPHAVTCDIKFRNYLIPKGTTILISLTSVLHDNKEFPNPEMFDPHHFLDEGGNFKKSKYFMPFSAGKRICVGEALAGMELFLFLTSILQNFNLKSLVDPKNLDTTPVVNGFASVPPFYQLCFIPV
# How it was run: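 Luminescence, after 20 min with luciferin detection reagent, reflected CYP2C9 turnover during a 1 h NADPH-driven reaction at 37C. Enzyme-substrate mix contained 0.4% bovine serum albumin and was preincubated with compound 10 min at room temperature.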
# [6] = biological target: Glutathione peroxidase 1 (Homo sapiens) (UniProt P07203); assay: Primary qHTS Assay for Inhibitors of Recombinant Selenoprotein Glutathione Peroxidase 1 (GPX1) (AID 1845191); note: nearly all actives have a fitted effect of over 65% in size
# Glutathione peroxidase 1 (Homo sapiens), sequence (P07203 whole entry, looked up): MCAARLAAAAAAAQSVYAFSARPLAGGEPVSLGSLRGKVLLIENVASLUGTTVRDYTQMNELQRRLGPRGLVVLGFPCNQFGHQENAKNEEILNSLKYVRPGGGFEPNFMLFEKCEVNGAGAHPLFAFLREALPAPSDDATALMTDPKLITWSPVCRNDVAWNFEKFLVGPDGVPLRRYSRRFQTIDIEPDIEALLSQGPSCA
# How it was run: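 GR-coupled assay: compounds preincubated 30 min at room temperature with GPX1, then reaction started with CHP; final 10 nM GPX1, 1 mM GSH, 0.5 mM CHP, 0.5 mM NADPH, 100 nM GR, 0.01% BSA, pH 7.5 Tris buffer. NADPH fluorescence (340/450 nm) read at 0 and 15 min.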
# [7] = biological target: Phospholipid hydroperoxide glutathione peroxidase GPX4 (Homo sapiens) (UniProt P36969); assay: Primary qHTS Assay for Inhibitors of Recombinant Selenoprotein Glutathione Peroxidase 4 (GPX4) (AID 1845192); conditions: outcome: dose series up to 50 µM unless noted; note: nearly all actives have a fitted effect of over 65% in size
# Phospholipid hydroperoxide glutathione peroxidase GPX4 (Homo sapiens), sequence (P36969 whole entry, looked up): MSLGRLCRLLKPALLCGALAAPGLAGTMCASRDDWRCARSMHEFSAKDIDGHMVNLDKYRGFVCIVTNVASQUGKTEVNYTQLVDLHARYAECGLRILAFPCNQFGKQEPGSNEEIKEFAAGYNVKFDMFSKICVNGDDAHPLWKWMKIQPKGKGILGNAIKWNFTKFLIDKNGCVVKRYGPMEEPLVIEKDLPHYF
# How it was run: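 GR-coupled assay: recombinant GPX4 preincubated 30 min with compound at room temperature; final 200 nM GPX4, 1 mM GSH, 0.5 mM cumene hydroperoxide, 0.5 mM NADPH, 100 nM GR, 0.01% BSA, pH 7.5 Tris. NADPH fluorescence (340/450 nm) read at 0 and 15 min.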
# [8] = qHTS drug screen for cell cycle checkpoint inhibitors in PARPi-resistant BRCA-mutant ovarian cancer cell lines. (AID 1963452; calls by dose curve); conditions: PEO1/OlaR viability, CellTiter-Glo luminescence, 96 h, stronger effect = lower value
# How it was run: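 PEO1, PEO4 and PEO1/OlaR ovarian cancer cells, 600 per well, exposed 96 h at 37C to a dilution series. Viability read by CellTiter-Glo luminescence, normalized to DMSO and empty wells; activity summarized as Z-AUC.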
# [9] = NCATS anti-infectives library activity on HEK293 viability as a counter-qHTS vs the C. elegans viability qHTS (AID 1745854);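 note: HEK293 cells exposed to compounds for 24 hr before the viability read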
# How it was run: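 HEK293 cells (1,500/well) exposed 24 hr at 37C to 1:5 titrations, up to 41.7 uM final; counter-screen to a C. elegans viability qHTS. Viability by CellTiter-Glo luminescence after 10 min at room temperature; digitonin as control.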
# [10] = measured here: PEO1 parental Z-AUC
SMILES,Potency [1],Potency [2],Potency [3],Potency [4],Potency [5],Potency [6],Potency [7],Z-AUC [8],"Z-AUC [8, 10]",Z-AUC ([8]; measured here: PEO4 Z-AUC),outcome [9]
N#C/C(=C(/N)Sc1ccc(N)cc1)c1ccccc1C(F)(F)F,inactive,inactive,inactive,16.9 µM (active),9.52 µM (active),inactive,inactive,-0.578 (inactive),-0.277,-0.614,
CCCC[C@@H](C=O)NC(=O)[C@H](CC(C)C)NC(=O)OCc1ccccc1,inactive,inactive,inactive,,,inactive,inactive,1.25 (inactive),0.731,0.856,inactive
